Measured values from PubChem BioAssay (EPA / NIEHS).
Active and inactive are the calls of the source. How the source made its calls: active means hit-call score of the fitted dose curve at least 0.9, where 1 is the maximum; inactive means score below 0.9.

test: ATG_PPRE_CIS: Attagene CIS-FACTORIAL HepG2 Assay for human Peroxisome Proliferator-activated Response Element (PPRE) (AID 2282958); details: HepG2 PPRE cis-element reporter, Attagene transcription factor profiling; actives raise or lower the signal
Description: ATG_CIS is a cell-based, multiplexed-readout assay that uses HepG2, a human liver cell line, with measurements taken at 24 hours after chemical dosing in a 24-well plate.ATG_PPRE_CIS is one of 52 assay component(s) measured or calculated from the ATG_CIS assay. It is designed to make measurements of mRNA induction, a form of inducible reporter, as detected with fluorescence intensity signals by Reverse transcription polymerase chain reaction (RT-PCR) and Capillary electrophoresis technology.Data from the assay component ATG_PPRE_CIS was analyzed into 1 assay endpoint. This assay endpoint, ATG_PPRE_CIS, was analyzed with bidirectional fitting relative to DMSO as the negative control and baseline of activity. Using a type of inducible reporter, measures of mRNA for gain or loss-of-signal activity can be used to understand the reporter gene at the transcription factor-level as they relate to the gene PPARA and PPARD and PPARG. Furthermore, this assay endpoint can be referred to as a primary readout, because this assay has produced multiple assay endpoints where this one serves a reporter gene function. To generalize the intended target to other relatable targets, this assay endpoint is annotated to the nuclear receptor intended target family, where the subfamily is non-steroidal.
Human liver HepG2 cells are transiently transfected with multiple reporter transcription units (MRTUs) in 6-well plates using FuGene 6 reagent (Roche; 3 ml FuGene/1 mg DNA). The MRTU constructs are regulated by a cis-regulating element (promoter). […] A major difference between the CIS and TRANS system is that in CIS activities of endogenous TFs are measured, whereas the TRANS assay evaluates changes in activities of exogenous, chimeric NR-Gal4 proteins. […] At the end of 24 hour incubation, total RNA was isolated using TriZol reagent (Invitrogen). The isolated RNA is then reverse-transcribed using oligo(dT) primer and Mo-MLV reverse transcriptase (Invitrogen) with DNAse I (Ambion) treatment for 30 min. The one-tenth of the produced cDNA was amplified by PCR using Taq DNA polymerase (Invitrogen) and two reporter sequence-specific primers. The PCR products were fluorescently labeled by primer extension with 6-arboxyfluorescein (6-FAM) 5'-labeled reporter sequence-specific primer (2 min at 95 C, 20 s at 68 C and 10 min at 72 C) and these products were digested with 5U of HpaI (New England Biolabs) for 2h at 37 C. The fragments were purified using Qiaquick PCR columns (Qiagen), analyzed on an ABI 3130xL genetic analyzer (Applied Biosystems) with peak positions identified by using a set of X-rhodamine (ROX)-labeled MapMarker1000 molecular weight standards (BioVentures). The raw capillary electrophoresis data was processed using Attagraph software (Attagene).

| SMILES | AC50 | outcome |
| --- | --- | --- |
| c1ccc(Nc2ccc3ccccc3c2)cc1 | 39.8 µM (active) | – |
| ClC1=C(Cl)[C@]2(Cl)[C@@H]3[C@@H](Cl)[C@H](Cl)C[C@@H]3[C@@]1(Cl)C2(Cl)Cl | – | inactive |
| CC(=O)/C=C/c1ccccc1 | – | inactive |
| CC(C)COP(=O)(OCC(C)C)OCC(C)C | 128 µM (active) | – |
| O=[N+]([O-])C=Cc1ccccc1 | 61.5 µM (active) | – |
| CCCCCCCCCCCCCCCC[N+](C)(C)C | – | inactive |
| O=[N+]([O-])c1cc(C(F)(F)F)c(Cl)c([N+](=O)[O-])c1Cl | – | inactive |
| Oc1ccc(Cl)cc1 | – | inactive |
| N#CCNCC#N | – | inactive |
| C[C@]12CC[C@H](O)C[C@H]1CC[C@@H]1[C@@H]2C[C@@H](O)[C@]2(C)[C@@H](C3=CC(=O)OC3)CC[C@]12O | – | inactive |
| CCOC(=O)NC(=S)Nc1ccccc1NC(=S)NC(=O)OCC | – | inactive |
| Cc1ccccc1CCl | – | inactive |
| Nc1ccccc1 | – | inactive |
| [CH3][Sn]([CH3])([Cl])[Cl] | – | inactive |
| CC1(C)[C@H](C(=O)O[C@H](C#N)c2cccc(Oc3ccccc3)c2)[C@@H]1C=C(Br)Br | – | inactive |
| CCOP(=O)(OCC)Oc1ccc([N+](=O)[O-])cc1 | – | inactive |
| CC[N+](=O)[O-] | – | inactive |
| CC(=O)C=Cc1ccccc1 | – | inactive |
| CN(C)C(=O)C(c1ccccc1)c1ccccc1 | – | inactive |
| CCC[N+](=O)[O-] | – | inactive |

| SMILES | AC50 | outcome |
| --- | --- | --- |
| C=CC(=O)OCC(CC)CCCC (stereo not given) | – | inactive |
| CCCCCc1cc(O)cc(O)c1 | 19.8 µM (active) | – |
| Oc1cc(Cl)ccc1Cl | – | inactive |
| CCC(=O)c1ccc(Cl)cc1 | – | inactive |
| CCC(C)c1cc([N+](=O)[O-])cc([N+](=O)[O-])c1OC(=O)C=C(C)C (stereo not given) | – | inactive |
| CCCCCCCCCCCC#N | – | inactive |
| CC(C)(Cl)Cl | – | inactive |
| COc1ccc(CO)cc1 | – | inactive |
| [CH3][Sn]([Cl])([Cl])[Cl] | – | inactive |
| O=C1Nc2ccc(Cl)cc2C(c2ccccc2)=NC1O (stereo not given) | – | inactive |
| CC1(C)CC(=O)CC(C)(C)N1[O] | – | inactive |
| Cc1ccc(N(SC(F)(Cl)Cl)S(=O)(=O)N(C)C)cc1 | 11.1 µM (active) | – |
| C[N+](=O)[O-] | – | inactive |
| Cc1cc(C)c(C2=C(OC(=O)CC(C)(C)C)C3(CCCC3)OC2=O)c(C)c1 | – | inactive |
| O=C(O)COc1ccccc1 | – | inactive |
| O=C(O)c1cc[c]([Hg][Cl])cc1 | – | inactive |
| O=c1c2ccccc2c(=O)c2c1cc(Cl)c1[nH]c3c([nH]c12)c(Cl)cc1c(=O)c2ccccc2c(=O)c13 | – | inactive |
| C=CC(=O)OCCCCOC(=O)C=C | – | inactive |
| Oc1ccc(C2(c3ccc(O)cc3)c3ccccc3-c3ccccc32)cc1 | – | inactive |
| Nc1ccc(Cl)c(Cl)c1 | – | inactive |
